# Reference: paper PMC4336329 (PLoS ONE, 2015)
# Among all 310,000 compounds or so, about 14,000 (4.5%) showed an effect of 50% or more. The effect is printed as a negative number. What follows is part of a selection rich in strong results, with near analogues and random picks from the rest.
# Biological target: human ether-à-go-go-related gene (hERG) potassium channel (human, UniProt Q12809)
# Assay: primary screen, population patch clamp on CHO cells stably expressing hERG; higher = less effect of the substance
# 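Further: peak tail current of the secondary pulse compared with the same well before compound.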
# human ether-à-go-go-related gene (hERG) potassium channel, sequence (Q12809 whole entry, looked up): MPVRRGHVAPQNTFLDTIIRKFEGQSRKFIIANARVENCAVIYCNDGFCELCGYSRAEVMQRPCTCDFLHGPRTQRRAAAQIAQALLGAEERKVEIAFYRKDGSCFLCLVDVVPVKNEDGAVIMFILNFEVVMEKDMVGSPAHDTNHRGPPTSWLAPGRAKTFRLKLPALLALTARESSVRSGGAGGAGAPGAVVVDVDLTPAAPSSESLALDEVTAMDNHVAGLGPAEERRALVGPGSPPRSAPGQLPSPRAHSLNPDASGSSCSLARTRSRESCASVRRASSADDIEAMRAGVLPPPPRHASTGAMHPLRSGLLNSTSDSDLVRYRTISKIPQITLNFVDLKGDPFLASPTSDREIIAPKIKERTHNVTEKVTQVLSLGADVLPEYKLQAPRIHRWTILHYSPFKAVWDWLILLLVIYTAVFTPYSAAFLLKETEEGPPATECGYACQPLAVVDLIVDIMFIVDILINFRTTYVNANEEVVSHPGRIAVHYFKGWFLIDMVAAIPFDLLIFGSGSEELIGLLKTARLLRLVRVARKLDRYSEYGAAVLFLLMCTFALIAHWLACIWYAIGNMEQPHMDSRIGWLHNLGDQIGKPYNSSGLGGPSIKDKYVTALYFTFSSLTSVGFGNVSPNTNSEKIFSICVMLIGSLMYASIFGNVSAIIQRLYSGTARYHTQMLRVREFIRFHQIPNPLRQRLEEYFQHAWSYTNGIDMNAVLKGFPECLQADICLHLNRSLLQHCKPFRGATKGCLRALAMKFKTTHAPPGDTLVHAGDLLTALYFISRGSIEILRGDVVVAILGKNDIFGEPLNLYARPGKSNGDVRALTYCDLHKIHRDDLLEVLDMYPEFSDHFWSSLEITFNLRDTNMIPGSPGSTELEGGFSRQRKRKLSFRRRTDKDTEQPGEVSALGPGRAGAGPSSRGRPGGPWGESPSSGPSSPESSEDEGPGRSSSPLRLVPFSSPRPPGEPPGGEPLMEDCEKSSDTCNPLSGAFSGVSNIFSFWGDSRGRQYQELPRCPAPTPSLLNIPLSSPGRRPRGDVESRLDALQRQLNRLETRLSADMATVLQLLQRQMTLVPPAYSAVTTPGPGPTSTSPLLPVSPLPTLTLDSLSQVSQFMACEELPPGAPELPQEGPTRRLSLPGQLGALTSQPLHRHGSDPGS
row,Compound,"hERG current change (%, negative = inhibition) at 10uM"
1,COCCCNC(=O)c1ccccc1NS(C)(=O)=O,4.15%
2,CCCCC(=O)Nc1nc(C)c(-c2csc(Nc3cc(OC)ccc3OC)n2)s1,5.95%
3,CCCNC(=S)Nc1ccc(Br)cc1,11.8%
4,S=C(Nc1ccc2nc(-c3ccccn3)c(-c3ccccn3)nc2c1)N1CCOCC1,-69.6%
5,CCOC(=O)c1cc(-c2ccc([N+](=O)[O-])cc2)nc2c1c(=O)[nH]c(=O)n2Cc1ccccc1,11.9%
6,Cc1nnsc1C(=O)N1CCCC(N2CCN(c3cccc(C(F)(F)F)c3)CC2)C1 (stereo not shown),-26.8%
7,COc1ccc2c(c1)c(=O)oc1c(C)c(OCc3cc(C(=O)O)oc3C)ccc12,22.5%
8,C=CCc1ccccc1OCC(O)CN(C(C)C)C(C)C.Cl (stereo not shown),-59.2%
9,COc1cccc(=O)c2c(C)n(C)c(C)c12,-24.7%
10,CCN(CC)CC#CCOC(c1ccccc1)c1ccccc1.Cl,-43.3%
11,CCc1ccc2oc(=O)cc(CN3CCCCC3C)c2c1.Cl (stereo not shown),-16.7%
12,Cn1c(O)c(N=NC(=O)CNC(=O)c2cccnc2)c2ccccc21,15.1%
13,CCC1(C(=O)OC)CCc2c(cc(OC)c3ccccc23)C1=O (stereo not shown),3.07%
14,CCN(CC)CCn1c2c(c(SCC(=O)Nc3ccc(C)c(F)c3)nc1=O)CCC2,-63.8%
15,COc1ccc(/C=C/C(=O)NC(=S)NNC(=O)c2c(-c3ccccc3)noc2C)cc1,11.4%
16,C=C[C@H]1CN2CC[C@H]1C[C@H]2[C@H](O)c1ccnc2ccccc12,-34%
17,O=C(CN1CCN(C(=O)c2cccc(S(=O)(=O)N3CCCC3)c2)CC1)Nc1ccc(F)cc1,-61.7%
18,COc1ccccc1/C=C/C(=O)NCC(=O)N1CCC(N(C)C2CCCC2)CC1,-35%
19,O=C(NCC(=O)N1CCN(C(=O)c2ccco2)CC1)c1ccc(Br)cc1,-53.9%
20,N#Cc1ccc(C2=CC(=O)C[C@H](c3ccc(F)cc3)C2)cc1,-72.1%

row,Compound,"hERG current change (%, negative = inhibition) at 10uM"
1,O=C(CCC(=O)N1CCN(C(=O)c2ccco2)CC1)c1ccc(F)cc1,-66.7%
2,CC(C)c1ccc(N(C(=O)c2csnn2)C(C(=O)NC(C)(C)C)c2ccncc2)cc1 (stereo not shown),-42.8%
3,CS(=O)(=O)Nc1ccc(C(=O)Nc2ccccc2C(=O)NCc2ccco2)cc1,-69.2%
4,COc1ccc(Cn2nnnc2C(c2ccccn2)N2CCN(c3cc(Cl)ccc3C)CC2)cc1 (stereo not shown),-9.87%
5,C#C[C@]1(O)CC[C@H]2[C@@H]3CCC4=Cc5oncc5C[C@]4(C)[C@H]3CC[C@@]21C,-15.3%
6,O=C(COC(=O)Cc1ccc(F)cc1)NC1CCCC1,4.84%
7,COC(=O)c1cc(Cl)c(NC(=O)/C=C/c2ccc(Cl)cc2)cc1OC,-15.7%
8,O=C(COc1ccc(-n2cnnn2)cc1)Nc1ccc(F)c(F)c1F,5.48%
9,CCNC(=O)NC(=O)CSc1nc2ccccc2n1CC(C)C,-4.02%
10,CN(Cc1nc2ccccc2s1)C(=O)c1ccc(F)cc1,-61%
11,O=C(Cn1nnc(-c2ccccc2)n1)c1ccccc1,7.22%
12,O=C(Nc1nccs1)C1CCCCN1S(=O)(=O)c1ccccc1 (stereo not shown),4.8%
13,CC(C)c1csc(CN2CCCC(CCC(=O)NCc3ccccc3F)C2)n1 (stereo not shown),-34.3%
14,CN(C)c1ccc(C(CNC(=O)Cc2cccc3ccccc23)N(C)C)cc1 (stereo not shown),-32.8%
15,CCn1c(SCC(=O)Nc2ccccc2)nc2nc3c(cc2c1=O)COC(C)(C)C3,-61.8%
16,CCN(CC)C(=O)CSc1ccccc1N,13%
17,N/C(=N\O)c1ccc([N+](=O)[O-])s1,11%
18,Cc1ccnc(NC(=O)C2CCCN(c3ncnc4c3nc3n4CCCCC3)C2)c1 (stereo not shown),-45.6%
19,COc1ccc(OCC(=O)N2CCN(C(=O)c3ccccc3)CC2)cc1,-12.6%
20,CN(C)c1ccc(NC(=O)c2cccc([N+](=O)[O-])c2)c2ccccc12,-4.86%

row,Compound,"hERG current change (%, negative = inhibition) at 10uM"
1,Cn1c(CN2CCN(C(=O)c3ccc(F)cc3)CC2)nc2cc([N+](=O)[O-])ccc21,-67.5%
2,O=C(C1CCN(C2CCN(Cc3cccc4c3OCO4)CC2)CC1)N1CCOCC1,-34.7%
3,Cc1nonc1NC(=O)CSc1nc2cc(Cl)ccc2c2c1CCCC2,2.15%
4,C=C1[C@@H](OC(C)=O)[C@]23C[C@@H]1[C@@H](OC(C)=O)CC2[C@]12C4C[C@H]3[C@H]1N(CC)C[C@]4(C)CC[C@@H]2O (stereo partly shown),-40.6%
5,Cc1cc(-c2cc(-c3ccccc3)on2)nc(NC2CCCC2)n1,15.7%
6,CC(C)(C)N1C(=O)Cc2c1nc(N)c1c(N)nc(N3CCCCC3CO)c(C#N)c21 (stereo not shown),-24.3%
7,CCCCN1C(=O)/C(=C2/Sc3ccc(OC)cc3N2CC)SC1=S,25.5%
8,COc1ccc(N2CCN(C(=O)CNC(=O)Cc3ccc(Cl)cc3)CC2)cc1,-8.38%
9,Cc1cc(C)cc(OCC(=O)OCC(=O)NCc2ccco2)c1,4.8%
10,CCCCn1c(SCC(=O)N(CC)C2CCS(=O)(=O)C2)nc2cc(S(N)(=O)=O)ccc21 (stereo not shown),-5.49%
11,CCOC(=O)C1=NN(c2ccccc2)C2=NC(C)=C(C(=O)OC)C(c3cccs3)N12 (stereo not shown),-5.66%
12,COc1ccc(CCN(Cc2ccc(C(C)C)cc2)S(=O)(=O)c2ccc(S(=O)(=O)N(C)C)cc2)cc1OC,-11.1%
13,CCN(CC)CCOc1ccccc1OC.O=C(O)C(=O)O,-11%
14,O=[N+]([O-])c1ccc(Cc2cncc(O)c2)cc1,-17.3%
15,O=C(c1ccccc1)N(Cc1ccc2c(c1)OCO2)Cc1nc2ccccc2c(=O)[nH]1,-15.4%
16,CCOc1cccc(CN2CCN(CCc3ccccc3)C(CCO)C2)c1O (stereo not shown),-69.7%
17,CS(=O)(=O)c1ccc(Cl)c(NC(=O)C2CC(=O)N(Cc3ccco3)C2)c1 (stereo not shown),9.79%
18,Cc1ccc(C(=O)NNC(=O)C2CCN(c3nc(C)cc(C)n3)CC2)cc1,4.83%
